Measurements: PubChem BioAssay (Tox21)
Several values for one entry are separate records, joined by “and”; a condition that tells them apart may be missing. Identical values can stand only once. Inconclusive results are not listed. A call without a number means that no potency is given here. A number with no mark means an inactive call. Activity calls are given as the source filed them. No rule for the calls is given here.

Assay: qHTS assay to identify small molecule antagonists of the estrogen related receptor signaling pathway with the pleiotropic PPARgamma coactivator (PGC) from Tox21 10K library (AID 1224841); also: actives are mostly falling curves and most rising ones were filed inactive; nearly all actives have a fitted effect of over 50% in size
Conditions: PGC/ERR reporter cell line, ONE-Glo luciferase, 18 h; series mostly up to 92.4 µM
Source text: U.S. Tox21 Program National Center for Advancing Translational Sciences [NCATS] NIH Chemical Genomics Center [NCGC] U.S. Environmental Protection Agency [EPA] National Institutes of Environmental Health Sciences [NIEHS] National Toxicology Program [NTP] U.S. Food and Drug Administration [FDA] Tox21 Assay Overview: Estrogen related receptors (ERRs), the first orphan nuclear receptors discovered, play an important role in the control of cellular energy metabolism. ERRs are required for high-energy production in response to the environmental challenges. The pleiotropic PPARgamma coactivator (PGC) is a major partner of ERR and a key regulator in energy homeostasis. Together they have been implicated in the etiology of metabolic disorders such as Type 2 diabetes and metabolic syndrome. ERR-alpha was also identified as an adverse marker for breast cancer progression; ERR-alpha-positive tumors have a poor prognosis. To screen and to identify environmental compounds that perturb the ERR and PGC/ERR signaling pathways could provide valuable information for potential therapeutic or preventive measures in the treatment of metabolic disease. For identifying PGC/ERR antagonists, PGC/ERR cell line (provided by NTP) has been used to screen Tox21 10K library.
Tox21 Assay Protocol Summary: The PGC/ERR cells were dispensed at 2,000 cells/5 ul/well in 1536-well white plates using a Multidrop dispenser. After the assay plates were incubated at a 37 C/5% CO2 incubator for 6 hours, 23 nL of compounds dissolved in DMSO, positive and negative controls or DMSO only was transferred to the assay plate by a pin tool. The plates were incubated at 37 C for 18 hours. 4 ul/well of One-Glo reagent was added into the assay plates using a Flying Reagent Dispenser. After 30-minute incubation at room temperature, the luminescence intensity in the plates was measured using a ViewLux plate reader.
Potency is read from the fitted curve at half-maximal effect.

| SMILES | Potency | activity, negative = inhibition |
| --- | --- | --- |
| COc1nccnc1CC(C)C | inactive | – |
| N[C@@H](CSSC[C@H](N)C(=O)O)C(=O)O | – | 16.2% [at 0.349 µM] |
| c1ccc(Nc2cccc3ccccc23)cc1 | inactive | – |
| C(=C/c1ccccc1)/c1ccccc1 | inactive | – |
| Clc1cc(Cl)c(-c2c(Cl)c(Cl)cc(Cl)c2Cl)cc1Cl | inactive | – |
| Cc1ccc(CCn2c3c(c4cc(Cl)ccc42)CN(C)CC3)cn1 | inactive | – |
| Cc1c(C)n(Cc2ccccc2)c2ccc(C(=O)OCCN(C)C)cc12 | inactive | – |
| CN(Cc1cc(Br)cc(Br)c1N)C1CCCCC1 | inactive | – |
| CC1(C)COCN1 | inactive | – |
| CO[Si](CCC1CCC2OC2C1)(OC)OC (stereo not given) | inactive | – |
| C[C@H]1O[C@@H](O[C@H]2[C@@H](O)C[C@H](O[C@H]3[C@@H](O)C[C@H](O[C@H]4CC[C@@]5(C)[C@H](CC[C@@H]6[C@@H]5C[C@@H](O)[C@]5(C)[C@@H](C7=CC(=O)OC7)CC[C@]65O)C4)O[C@@H]3C)O[C@@H]2C)C[C@H](O)[C@@H]1O | 154 nM (active) and 107 nM (active) | – |
| O[C@@H](c1cc(C(F)(F)F)nc2c(C(F)(F)F)cccc12)[C@H]1CCCCN1 | inactive | – |
| CCc1cccc(CC)c1N(COC)C(=O)CS(=O)(=O)O | inactive | – |
| CC1CCCCN1CCCOC(=O)c1ccc(OC2CCCCC2)cc1 (stereo not given) | inactive | – |
| CC(C)OC(=O)c1cc(C(=O)OC(C)C)cc([N+](=O)[O-])c1 | inactive | – |
| CCCCCCCCCCCCCCCC | inactive | – |
| CCOC(/C=C(\C)CCC=C(C)C)OCC | inactive | – |
| Cn1cccc1 | inactive | – |
| Cc1cc2c(C(C)C)c(O)c(O)c(C=O)c2c(O)c1-c1c(C)cc2c(C(C)C)c(O)c(O)c(C=O)c2c1O | 11.9 µM (active) | – |
| COc1ccc2sc(C(=O)Nc3nnn[nH]3)c(OC(C)C)c2c1 | 24.2 µM (active) | – |

| SMILES | Potency | activity, negative = inhibition |
| --- | --- | --- |
| COc1ccccc1OCCNCC(O)COc1cccc2[nH]c3ccccc3c12 (stereo not given) | 13.3 µM (active) | – |
| CCN1CCN(c2cc(-c3ccc(F)cc3)c3c(n2)CCCCCC3)CC1 | – | 3.89% [at 19 µM] |
| CCCCCCCCCCCCCOP(=O)(O)O | inactive | – |
| Nc1cc(Cl)c([N+](=O)[O-])cc1O | inactive | – |
| CCCCCCCCCCCCCCCCCO | – | 44.5% [at 19 µM] |
| O=C1NC2CCCCN2C12CCN(CCCN1c3ccccc3CCc3ccc(Cl)cc31)CC2 (stereo not given) | 10.6 µM (active) | – |
| O=C1c2c(O)ccc(O)c2C(=O)c2c(NCCNCCO)ccc(NCCNCCO)c21 | inactive | – |
| CCOC(=O)CC(C)O (stereo not given) | inactive | – |
| CC(=O)Oc1ccc(C2(c3ccc(OC(C)=O)cc3)C(=O)Nc3ccccc32)cc1 | inactive | – |
| O=C1C=CC(=O)N1c1ccccc1 | 54.5 µM (active) | – |
| CCO[Si](C)(C)OCC | 24.3 µM (active) | – |
| CC(C)(c1cc(Br)c(OCCO)c(Br)c1)c1cc(Br)c(OCCO)c(Br)c1 | 16.8 µM (active) | – |
| CC(C)N=C(N)/N=C(\N)Nc1ccc(Cl)cc1 | inactive | – |
| CCN(CC)c1ccc(N)cc1 | 2.5 µM (active) | – |
| CCCCCCOc1ccc(O)cc1 | inactive | – |
| CCCCCCCCCC(=O)N(C)C | inactive | – |
| CCc1c(C(=O)O)c(=O)cnn1-c1ccc(Cl)cc1 | inactive | – |
| C/C=C/C(=O)Oc1c(CCCCCC(C)C)cc([N+](=O)[O-])cc1[N+](=O)[O-] | 6.86 µM (active) | – |
| CCNc1nc(NC(C)CC)nc(OC)n1 (stereo not given) | inactive | – |
| CCC(C)c1cc([N+](=O)[O-])cc([N+](=O)[O-])c1OC(=O)OC(C)C (stereo not given) | 21.7 µM (active) | – |
